The text below walks through data of PubChem BioAssay AID1259415 (National Center for Advancing Translational Sciences (NCATS), 2018).

The campaign covered roughly 410,000 compounds. About 18,000 (4.4%) were called active. About 7% were inconclusive and are not listed. Shown is part of a subset that was picked to be rich in actives. Unmarked numbers belong to inactive results. Cut-off read from the data, not from the text of the source: active = activity change below about -60%; inconclusive = no clear call, values can overlap the other calls; inactive = above about -39%.
% is set by controls: 0 for no effect and ±100 for the full control effect.

The nature of this assay: qHTS Assay for inhibitors of the human cytomegalovirus (HCMV). Particulars: HFF cells, HCMV-luciferase reporter, 72 h; at 57.5 µM; stronger effect = lower value. From the text: NCGC Assay Overview: Infection with human cytomegalovirus (HCMV) continues to pose significant threats for pregnant women and immunocompromised hosts. HCMV causes serious morbidity and mortality in transplant recipients, and congenital HCMV is the leading infectious cause of mental retardation and deafness in children. In the 1990s, the annual costs associated with the disease burden of congenital CMV were estimated at around $2 billion. A HCMV vaccine is not available yet and HCMV therapies result in intolerable side effects and emergence of drug resistant viruses. […] Towards this goal we have developed and characterized a luciferase HCMV reporter that was initially used in 96 well plates and then optimized to 1536-well plates for utilization in screening of the MLSMR collection, the NGCG diversity collection and the NCGC Pharmaceutical Collection of approved and investigational drugs.
NCGC Assay Protocol Summary:
This is a cell-based assay for HCMV inhibition in HFFs cells. The screening used 2 compound doses and the HCMV-luciferase at MOI of 1 PFU/cell. Cells were treated and infected with HCMV. At 72 h post infection cell lysates were collected and luciferase activity was determined using the Glomax-Multi + Detection System (Promega, Madison, WI). Data were normalized to the controls for basal activity (buffer only) and known HCMV inhibitors Salinmoycin.
1536-well assay protocol for the assay:
(1) Add 3 ul CMV/HFF cell culture. 1000 cells/well in DMEM nirmal media.
(2) Incubate 16 hr at 37C.
(3) Add 23 nl control compound, 10uM of Salinomycin.
(4) Add 23 nl compounds in DMSO solution.
(5) Add 3 ul CMV suspension. Final 1 puf/ul, Virus stock 2000pfu/ul
(6) Incubate 72 hrs at 37C.
(7) Add 4 ul OneGlo Luc Reagent.
(8) Incubate 5 min at room temperature.
`COc1ccc(NS(=O)(=O)c2cccc(C(=O)NCCc3ccc(S(N)(=O)=O)cc3)c2)cc1`: the activity change, negative = inhibition was -1.91%.
On to `Cc1nc2c(c(C)nn2-c2ccccc2)c(C)c1CCC(=O)NCCc1ccc(Cl)cc1`, for which the activity change, negative = inhibition was -1.35%.
On to `Cc1ccc(C(=O)Nc2nc(N)n(-c3ccccc3)n2)cc1`, for which the activity change, negative = inhibition is 68.4%.
Turning to `COc1ccccc1Oc1ccc(S(=O)(=O)Nc2cccnc2)cc1`, the activity change, negative = inhibition is -79.4% (active).
Take `C/C(N)=C(/C#N)C(=O)COC(=O)CNS(=O)(=O)c1ccc(C)cc1`: the activity change, negative = inhibition is -80.1% (active).
Consider `COc1ccc(CCNC(=O)CC2SC(=Nc3cc(C)cc(C)c3)NC2=O)cc1OC` (stereo not drawn), for which the activity change, negative = inhibition is 37.9%.
Consider `Cc1cccc2cc(CN(Cc3nnnn3Cc3ccccc3)C3CCCC3)c(=O)[nH]c12`, for which the activity change, negative = inhibition was -5.56%.
Turning to `Cc1ccc(S(=O)(=O)NCCC(=O)OCC(=O)N(C)c2ccccc2)cc1`, the activity change, negative = inhibition is 2.56%.
In the case of `CC1(C)C(=O)CCC2(C)C1=CCC1C2C(=O)CC2(C)C1CCC2(O)C(=O)CO` (stereo not drawn), the activity change, negative = inhibition was -4.43%.
Consider `CCOc1ccc(CCNC(=O)c2c(C)oc3ncn(C)c(=O)c23)cc1`, for which the activity change, negative = inhibition was -13.7%.
`COC(=O)c1scc(-c2ccc(C)cc2)c1S(=O)(=O)Nc1cc(Cl)c(OC)cc1OC`: the activity change, negative = inhibition is -32.1%.
With `CCCCNC(=O)CN1C(=O)NC(Cc2ccccc2)(Cc2ccccc2)C1=O`, the activity change, negative = inhibition is -14.4%.
Regarding `CCC(C)(O)C(=O)OC1C(=O)OC2CC3C(C)=CC(=O)C(O)C3(C)C3C4(O)OCC23C1C(C)C4O` (stereo not drawn), the activity change, negative = inhibition is -96.7% (active).
The result for `CC(Sc1ccc(S(=O)(=O)N2CCN(C)CC2)cn1)C(=O)NC1CCCC(C)C1C` (stereo not drawn) reads -4.06%; that for `O=[N+]([O-])c1ccccc1S(=O)(=O)Nc1cccc2cccnc12`, -100% (active); that for `CCCCOc1ccc(N(CC(=O)NCC2CCCO2)C(=O)CCC(=O)Nc2cc(C)ccn2)cc1` (stereo not drawn), 36.3%.
Under `Cc1ccccc1NC(=O)Cn1c(=O)n(CC2CCC(C(=O)NCCc3ccccc3)CC2)c(=O)c2ccccc21` (stereo not drawn) stands 16.2%; under `Cc1cc(=O)n(C)c(=O)n1CCCNc1ccccc1`, -33.2%.
For `Cc1c(Cl)cccc1NC(=O)N1CCN(C(=O)c2nsc3ccccc23)CC1`, the activity change, negative = inhibition was 0%.
As to `O=C(CN1CCN(Cc2ccc(Cl)cc2)C1=O)NCc1ccc(F)cc1`, the activity change, negative = inhibition is -24.9%.
Under `CCC(C)N1C(=O)S/C(=C/c2ccc(Sc3nc4ccccc4[nH]3)o2)C1=O` (stereo not drawn) stands -91.5% (active); under `CCCCOc1ccc(NC(=O)c2cc3c(n(-c4ccc(Cl)cc4)c2=O)CCCC3=O)cc1`, 14.9%; under `CCCc1nn2c(=O)cc(CSCC(=O)Nc3cccc(C)c3)nc2s1`, 2.89%.
With `CC(C)(C)NC(=O)CSc1nc(-c2ccc(F)cc2)cc(C(F)(F)F)n1`, the activity change, negative = inhibition was -8.55%.
For the compound `CN(c1ccc(C(=O)N2CCc3ccccc3C2)cc1)S(C)(=O)=O`, the activity change, negative = inhibition was 5.34%.
As to `CCOc1ccc(N(CC)C(=O)C2CCN(S(=O)(=O)c3cccc4nonc34)CC2)cc1`, the activity change, negative = inhibition was -9.41%.
Turning to `COc1ccc(S(=O)(=O)Nc2cccnc2)c(Cl)c1Cl`, the activity change, negative = inhibition is -8.35%.
For `O=C(COC(=O)c1ccccc1C(=O)N1CCN(c2ccccc2)CC1)NCc1ccccc1`, the activity change, negative = inhibition was -62.6% (active).
On to `Cc1ccc(-c2nn3c(=O)cc(CN4CCN(S(=O)(=O)c5ccc(Cl)cc5)CC4)nc3s2)cc1`, for which the activity change, negative = inhibition is -1.44%.
For `CCOC(=O)C1(Cc2cccc(OC)c2)CCN(C(C)COC)CC1` (stereo not drawn), the activity change, negative = inhibition is -7.28%.
The result for `CCOc1ccc(-c2cc3nc(C4CCN(C(=O)OC(C)(C)C)CC4)c(C(=O)Nc4ccc(C(=O)OC)cc4)cn3n2)cc1` reads 24.4%; that for `CC(C)c1ccc(NC(=O)c2ccc3c(O)c(S(=O)(=O)c4ccccc4)c(=O)[nH]c3c2)cc1`, 2.46%; that for `COC(=O)C1=C(C)N(C(C)c2ccccc2)C(=O)/C1=C\c1ccco1` (stereo not drawn), 29.2%.
As to `COc1cccc(NC(=S)NC(=O)c2c(Cl)c(C)nn2C)c1`, the activity change, negative = inhibition is 12.6%.
Regarding `CCN1CCN(C(=O)CN(C)S(=O)(=O)c2ccc3ccccc3c2)CC1`, the activity change, negative = inhibition is -9.61%.
Turning to `Cc1ccc(-c2cnc(C3CC3)o2)cc1S(=O)(=O)Nc1cccc(C)c1C`, the activity change, negative = inhibition is -35%.
On to `Cc1cccc(Nc2nc(C)nc(N)c2S(=O)(=O)c2ccccc2)c1`, for which the activity change, negative = inhibition is 0.44%.
`COc1cccc(NC(=O)CN2C(=O)c3ccccc3Sc3ncccc32)c1`: the activity change, negative = inhibition is 35.8%.
Under `CCCNC(=O)C[C@@H]1CC[C@@H]2[C@H](COC[C@H](O)CN2C(=O)c2cc(Cl)cc(Cl)c2)O1` stands -17.8%; under `CCN(CCCNC(=O)c1cc2c(=O)n(CC)c3ccccc3c2s1)Cc1ccccc1`, -82.5% (active); under `CC(C)c1nccn1S(=O)(=O)c1cc([N+](=O)[O-])ccc1Cl`, -7.9%.
As for `CC(=O)NN1C(=O)c2ccccc2NC1c1ccccc1` (stereo not drawn), the activity change, negative = inhibition was 44.7%.
The result for `CCCOc1ccc(Cl)cc1Nc1nc(NCCO)nc(N2CCCC2)n1` reads 14.9%; that for `Cc1c(Br)c([N+](=O)[O-])nn1CC(=O)Nc1sc2c(c1C(=O)OC(C)C)CCC(C)C2` (stereo not drawn), 9.26%; that for `O=S(=O)(c1cccc2nonc12)N1CCN(c2cccc(Cl)c2)CC1`, -25.7%.
Under `COc1ccccc1CNS(=O)(=O)c1ccc(C)cc1` stands -4.42%; under `CCN1CCN(C(=O)C2CCN(S(=O)(=O)c3cc(Cl)ccc3Cl)CC2)CC1`, 10.9%; under `O=C(NCCc1ccccc1)/C(=C\c1ccc([N+](=O)[O-])cc1)NC(=O)c1ccccc1`, -102% (active).
Regarding `CC1=C(C(=O)N(C(C)C)C(C)C)CC(CC(=O)NCCCCc2ccccc2)C(=O)N1CCC1=CCCCC1` (stereo not drawn), the activity change, negative = inhibition is -112% (active).
Under `COc1cc(C(=O)Nc2ccc(OCc3cc(=O)n4ccc(C)cc4n3)cc2)cc(OC)c1OC` stands 58.3%; under `COc1cccc(CNC(=O)C(NS(=O)(=O)c2ccc3nc(C)sc3c2)C(C)C)c1` (stereo not drawn), -9.19%.
Turning to `CCN(CC)c1ccc(NC(=O)CN2CCN(CC(=O)Nc3ccc(Cl)cc3)CC2)cc1`, the activity change, negative = inhibition is 18%.
Regarding `COc1cc(NS(=O)(=O)c2ccc3c(c2)OCC(C(=O)N2CCCC2)O3)cc(OC)c1` (stereo not drawn), the activity change, negative = inhibition is -21.9%.
Regarding `C#CCCCc1nc2ccccc2c(=O)n1N`, the activity change, negative = inhibition was 56.9%.
Under `Cc1ccc(-c2nnc(SCc3ccccc3C)o2)cc1` stands 82.8%; under `CCOC(=O)c1c(NC(=O)c2ccc(S(=O)(=O)N3CCCC(C)C3)cc2)sc2c1CCN(C(C)C)C2` (stereo not drawn), -62.5% (active); under `Cc1nn2c(NCCN(C)C)c3c(nc2c1-c1ccccc1)CCC3`, -16.5%.
For the compound `CN(c1cccc(NC(=O)Nc2ccc(Cl)cc2)c1)S(C)(=O)=O`, the activity change, negative = inhibition is -81.1% (active).
As to `Nc1nc(NCC2CCCO2)nc(Nc2ccccc2F)c1[N+](=O)[O-]` (stereo not drawn), the activity change, negative = inhibition is -34.2%.
For `Cc1ccc(-c2nnc(Nc3ccc(C(=O)N(C)C)cc3)c3ccccc23)cc1S(N)(=O)=O`, the activity change, negative = inhibition was -17.4%.
As for `CCN(CC)C(=O)CSC1c2ccccc2C(=O)N1c1ccccc1` (stereo not drawn), the activity change, negative = inhibition is -6.4%.
In the case of `Oc1cccc(/C=N/Nc2ccc(Cl)nn2)c1O`, the activity change, negative = inhibition was -95.1% (active).
Under `Cc1ccc(S(=O)(=O)N2CCC(C(=O)NCCC3=CCCCC3)CC2)cc1C` stands -15.1%; under `COc1cc(C(=O)Nn2c(CC(C)C)nc3ccccc3c2=O)cc(OC)c1OC`, 36.7%.
For `NC(=O)Nc1ccc(C(=O)OCC(=O)NC2CCCc3ccccc32)cc1` (stereo not drawn), the activity change, negative = inhibition was -25.3%.
`COc1ccc(Cn2ccc3nc(C)c(C(=O)Nc4ccc(C)c(F)c4)cc3c2=O)cc1`: the activity change, negative = inhibition is 0.318%.
As for `O=c1nc(N2CCOCC2)nc2n1CCO2`, the activity change, negative = inhibition was -26.3%.
`O=S(=O)(c1ccc(Br)cc1)c1nnn2c1nc(N1CCOCC1)c1sccc12`: the activity change, negative = inhibition was 18.7%.
Consider `COc1ccc2c(C)c(CCC(=O)NCc3ccc(OC)c(OC)c3)c(=O)oc2c1`, for which the activity change, negative = inhibition is -7.55%.
On to `Cc1cc2c(cc1C)C(c1cccc(OC(C)C)c1)CC(=O)N2` (stereo not drawn), for which the activity change, negative = inhibition is -38.7%.
Under `CC1CCN(C(=O)c2ccc(S(=O)(=O)Cc3cc(F)ccc3F)c([N+](=O)[O-])c2)CC1` stands -83.1% (active).
The result for `CN(c1ccccc1)S(=O)(=O)c1ccc(C(=O)NCc2cccnc2)cc1` reads -0.899%; that for `COc1ccc(N(CC(=O)N/N=C/c2cccs2)S(=O)(=O)c2ccc(OC)c(OC)c2)cc1`, 3.94%; that for `COc1ccc(-c2cn3c(C)c(C(=O)Nc4cc(C)cc(C)c4)sc3n2)cc1`, 27.8%.
In the case of `O=S(=O)(c1ccc(Cl)cc1)c1nnn2c1nc(NC1CCCC1)c1sccc12`, the activity change, negative = inhibition is 21.2%.
For the compound `COCCCNC(=O)c1ccc(NC(=O)c2nsc3ccccc23)cc1`, the activity change, negative = inhibition is 114%.
The result for `CC(C)(C)Nc1nc(-c2ccccn2)nc2ccccc12` reads -100% (active); that for `O=C(CC1C(=O)NCCN1Cc1ccc(-c2ccccc2)cc1)NCc1ccncc1` (stereo not drawn), 11.9%; that for `CC(=O)Nc1cc(-c2cccc(CO)c2)cn2c(-c3cccc(C(F)(F)F)c3)cnc12`, 71.5%.
The result for `Cc1ccc2nc(COc3cccc(NC(=O)c4ccccc4Cl)c3)cc(=O)n2c1` reads 0.182%; that for `Cc1nnc(SCC(=O)N2c3ccccc3C(C)(c3ccc(Cl)cc3)CC2(C)C)s1` (stereo not drawn), -74.1% (active).
For the compound `COc1ccc(C)cc1N(CC(=O)NC(C)c1ccccc1)S(C)(=O)=O` (stereo not drawn), the activity change, negative = inhibition was -5.84%.
The result for `CNc1ccc(-c2nc(-c3ccco3)no2)cc1[N+](=O)[O-]` reads 102%.
Under `CC1=C(c2ccc(F)cc2)S(=O)(=O)N=C1N1CCC(C(=O)NCCc2ccccc2C)CC1` stands -1.97%; under `CC(=O)Nc1cc(C(=O)NCc2ccc(F)cc2Cl)ccc1Sc1ccc(Cl)cc1`, 5.5%; under `CCc1ccccc1NC(=O)CSc1nnc(-c2ccccc2)c(-c2ccccc2)n1`, -84.3% (active).
For the compound `Cc1ccccc1NC(=O)Cn1c(=O)n(Cc2ccco2)c(=O)c2ccc(C(=O)NC3CCCC3)cc21`, the activity change, negative = inhibition is 36.1%.
Under `CCOc1cc2[nH]c(=O)n(Cc3ccc(C(=O)NCCN(CC)CC)cc3)c(=O)c2cc1OCC` stands -5.64%.
